The panel holds about 83,000 compounds, 20% with a hit somewhere; the sample as a whole holds those more often.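 Values shown are percent growth following 48 h exposure of cells in 96-well plates to a single concentration of compound; below 10 was considered active.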 The source made the active and inactive calls.
Tests used:
Experiment in all cases: NCI-60 one-dose screen, 48 h (100 = growth as untreated, 0 = no growth, -100 = all killed)
Settings in all cases: 10 µM unless noted
HCT-15 colon = tested on: HCT-15 colon
HT29 colon = tested on: HT29 colon
SNB-75 CNS = tested on: SNB-75 CNS
SNB-19 CNS = tested on: SNB-19 CNS
U251 CNS = tested on: U251 CNS
PC-3 prostate = tested on: PC-3 prostate
SK-MEL-5 melanoma = tested on: SK-MEL-5 melanoma
UACC-62 melanoma = tested on: UACC-62 melanoma
LOX IMVI melanoma = tested on: LOX IMVI melanoma
SK-MEL-28 melanoma = tested on: SK-MEL-28 melanoma
SK-MEL-2 melanoma = tested on: SK-MEL-2 melanoma
EKVX NSCLC = tested on: EKVX NSCLC
SN12C renal = tested on: SN12C renal
UO-31 renal = tested on: UO-31 renal
TK-10 renal = tested on: TK-10 renal
ACHN renal = tested on: ACHN renal
A498 renal = tested on: A498 renal
CCRF-CEM leukemia = tested on: CCRF-CEM leukemia
MOLT-4 leukemia = tested on: MOLT-4 leukemia
CAKI-1 renal = tested on: CAKI-1 renal

Measured: growth

COc1cc(/C=C/C(=O)c2cnn(-c3cc(=O)[nH]c4ccc(C)cc34)c2C)cc(OC)c1OC
active: HCT-15 colon -38.7% | HT29 colon -67.3% | U251 CNS -85% | PC-3 prostate 5.99% | SK-MEL-5 melanoma -95.2% | UACC-62 melanoma -71.9% | LOX IMVI melanoma -92% | SK-MEL-28 melanoma -77.2% | SK-MEL-2 melanoma -73.1% | EKVX NSCLC -9.39% | UO-31 renal -45.8% | ACHN renal -8.39% | A498 renal 8.36% | CCRF-CEM leukemia -22.2% | MOLT-4 leukemia -8.06%
inactive: SNB-75 CNS 45.1% | SNB-19 CNS 18.7% | SN12C renal 10.4% | TK-10 renal 37.8%

Clc1ccc(CNc2nc(SCCN3CCOCC3)nc3c2cnn3CC(Cl)c2ccc(Br)cc2)cc1 (stereo not drawn)
inactive: SNB-75 CNS 76.2% | SNB-19 CNS 50.4% | U251 CNS 38.3% | PC-3 prostate 34.3% | SK-MEL-5 melanoma 42.3% | UACC-62 melanoma 57.5% | LOX IMVI melanoma 30.9% | SK-MEL-28 melanoma 56.2% | SK-MEL-2 melanoma 33.6% | SN12C renal 42.7% | UO-31 renal 28.5% | TK-10 renal 68.7% | ACHN renal 23.5% | CAKI-1 renal 45% | A498 renal 106% | CCRF-CEM leukemia 19.7%
active: HCT-15 colon 1.95% | HT29 colon -51.5% | MOLT-4 leukemia -22.7%

S=C(Nc1ccccc1)Nc1ccc(OCc2nc3ccc(Cl)cc3[nH]2)cc1
inactive: HCT-15 colon 67.9% | HT29 colon 105% | SNB-75 CNS 89.4% | SNB-19 CNS 89.1% | U251 CNS 82.6% | PC-3 prostate 77.8% | SK-MEL-5 melanoma 82.8% | UACC-62 melanoma 77.3% | LOX IMVI melanoma 36.3% | SK-MEL-28 melanoma 87.9% | SK-MEL-2 melanoma 91.4% | SN12C renal 78.8% | UO-31 renal 70.3% | TK-10 renal 114% | ACHN renal 81.8% | CAKI-1 renal 84.1% | CCRF-CEM leukemia 54.2% | MOLT-4 leukemia 52.3%

COc1ccc2c(c1)C(Sc1ccc(Br)cc1)c1c(nc(N)c(C#N)c1N)O2 (stereo not drawn)
active: CCRF-CEM leukemia 9.55%
inactive: HCT-15 colon 76.3% | HT29 colon 91.1% | SNB-75 CNS 80.4% | SNB-19 CNS 80.6% | U251 CNS 77.2% | PC-3 prostate 48.2% | SK-MEL-5 melanoma 85.6% | UACC-62 melanoma 76.4% | LOX IMVI melanoma 16.7% | SK-MEL-28 melanoma 104% | SK-MEL-2 melanoma 94.3% | SN12C renal 77.1% | UO-31 renal 43.7% | TK-10 renal 108% | ACHN renal 79.7% | CAKI-1 renal 80.3% | A498 renal 103% | MOLT-4 leukemia 55%

COc1ccc(-c2nc3ccc(-c4nnc(SCc5ccccc5)o4)cc3[nH]2)cc1
inactive: PC-3 prostate 20.1% | SK-MEL-2 melanoma 11% | CCRF-CEM leukemia 13.9% | MOLT-4 leukemia 11.5%
active: HCT-15 colon -17.4% | HT29 colon 9.58% | SNB-75 CNS -82.8% | SNB-19 CNS 2.92% | U251 CNS -77.1% | SK-MEL-5 melanoma -21.7% | UACC-62 melanoma -72.3% | LOX IMVI melanoma -96.6% | SK-MEL-28 melanoma -36.3% | EKVX NSCLC -0.06% | SN12C renal -66.3% | UO-31 renal -44.2% | TK-10 renal -35.3% | ACHN renal -85.2% | A498 renal -36.2%

Cn1cc(-c2cc(N)n3nc(-c4c[nH]c5ccccc45)cc3n2)c2ccccc21
active: HCT-15 colon -68.5% | HT29 colon -68.2% | SNB-75 CNS -46.8% | SNB-19 CNS -88.7% | U251 CNS -93.1% | PC-3 prostate -50.2% | SK-MEL-5 melanoma -92.5% | UACC-62 melanoma -96.5% | LOX IMVI melanoma -78.2% | SK-MEL-28 melanoma -98.8% | SK-MEL-2 melanoma -88.2% | SN12C renal -85.5% | UO-31 renal -83.5% | TK-10 renal -93.4% | ACHN renal -100% | CAKI-1 renal -100% | A498 renal -90.4% | CCRF-CEM leukemia -20.6% | MOLT-4 leukemia 9.25%

COc1cc2cc(C(=O)N3C[C@@H](CCl)c4c3cc(OC(=O)N(CCC(=O)N3CCN(C)CC3)C3CCCCC3)c3ccccc43)[nH]c2c(OC)c1OC
active: HCT-15 colon -34.5% | HT29 colon -34.5% | SNB-75 CNS -75.7% | SNB-19 CNS -5.79% | U251 CNS -63.4% | PC-3 prostate -17.8% | SK-MEL-5 melanoma -99.2% | UACC-62 melanoma -94.5% | LOX IMVI melanoma -96.6% | SK-MEL-28 melanoma -97.5% | SK-MEL-2 melanoma -82.4% | SN12C renal -82.8% | UO-31 renal -73.2% | TK-10 renal -71.3% | ACHN renal -84.6% | CAKI-1 renal -79.1% | A498 renal -19.9% | CCRF-CEM leukemia -34.3% | MOLT-4 leukemia -19.8%

CC(C)(C)OC(=O)N1C/C(=C\c2ccc(F)cc2)C(=O)/C(=C/c2ccc(F)cc2)C1
active: HCT-15 colon -61% | HT29 colon -87.2% | SNB-19 CNS -89.6% | U251 CNS -100% | PC-3 prostate -31.1% | SK-MEL-5 melanoma -92.3% | UACC-62 melanoma -96.1% | LOX IMVI melanoma -100% | SK-MEL-28 melanoma -95.9% | SK-MEL-2 melanoma -36.4% | EKVX NSCLC -52.6% | SN12C renal -93.7% | UO-31 renal -73.5% | ACHN renal -100% | CCRF-CEM leukemia -6.19% | MOLT-4 leukemia -7.57%
inactive: SNB-75 CNS 13.2% | TK-10 renal 10% | A498 renal 97%

NC(=O)c1ccc(-c2ccc3ncnc(N4CCc5cc(F)c(Cl)cc54)c3c2)cn1
inactive: HCT-15 colon 59.9% | HT29 colon 91.6% | SNB-75 CNS 106% | SNB-19 CNS 74.3% | U251 CNS 87.4% | PC-3 prostate 50.8% | SK-MEL-5 melanoma 76.2% | UACC-62 melanoma 71.8% | LOX IMVI melanoma 57% | SK-MEL-28 melanoma 91.7% | SK-MEL-2 melanoma 95.2% | EKVX NSCLC 19.5% | SN12C renal 61.9% | UO-31 renal 33.1% | TK-10 renal 28.2% | ACHN renal 30.3% | A498 renal 74.7% | CCRF-CEM leukemia 44.2% | MOLT-4 leukemia 18.4%

Cc1ccc(C(=O)Nc2ccc(-n3ccnc3)c(C(F)(F)F)c2)cc1C#Cc1cnc2cccnn12
active: SNB-75 CNS -2.9% | PC-3 prostate -16.3% | SK-MEL-5 melanoma -55% | UACC-62 melanoma -15.1% | LOX IMVI melanoma 3.66% | SK-MEL-28 melanoma -10.8% | SK-MEL-2 melanoma -23.6% | UO-31 renal 5.87% | A498 renal -6.46% | MOLT-4 leukemia -32.5%
inactive: HCT-15 colon 20.7% | HT29 colon 17.8% | SNB-19 CNS 36.4% | U251 CNS 33.6% | EKVX NSCLC 27.5% | SN12C renal 14.4% | TK-10 renal 23% | ACHN renal 12.3% | CCRF-CEM leukemia 22.9%

N#CC1=C(c2cccs2)Nc2c(c(-c3ccccc3)nn2-c2ccccc2)C12C(=O)Nc1ccc(Cl)cc12 (stereo not drawn)
inactive: HCT-15 colon 10.5% | HT29 colon 14.4% | SNB-75 CNS 36.9% | SNB-19 CNS 13.4% | U251 CNS 16.2% | PC-3 prostate 12.8% | SK-MEL-5 melanoma 25.1% | UACC-62 melanoma 15.4% | LOX IMVI melanoma 25.8% | SK-MEL-28 melanoma 41.8% | SK-MEL-2 melanoma 22.8% | SN12C renal 33.8% | UO-31 renal 12.7% | TK-10 renal 31.5% | ACHN renal 12.6% | CAKI-1 renal 23.3% | A498 renal 88.8% | CCRF-CEM leukemia 13.7% | MOLT-4 leukemia 19.3%

CNc1nc2ccccc2n2c(-c3ccc(O)c(O)c3)cnc12
active: HCT-15 colon 5.19% | HT29 colon 2.27% | SNB-75 CNS -15.5% | U251 CNS 6.12% | SK-MEL-5 melanoma -23.6% | UACC-62 melanoma 4.77% | LOX IMVI melanoma 5.44% | SK-MEL-2 melanoma 3.66% | SN12C renal 4.03% | UO-31 renal 1.12% | ACHN renal 6.64%
inactive: SNB-19 CNS 27.5% | PC-3 prostate 31.7% | SK-MEL-28 melanoma 23.3% | EKVX NSCLC 16.3% | TK-10 renal 62.8% | A498 renal 92.4% | CCRF-CEM leukemia 14.9% | MOLT-4 leukemia 11%

COc1ccc(NC2=C(I)C(=O)C(C)=C(C)C2=O)cc1
inactive: HCT-15 colon 64.3% | HT29 colon 101% | SNB-75 CNS 86.3% | SNB-19 CNS 81.2% | U251 CNS 25.9% | PC-3 prostate 10.2% | UACC-62 melanoma 33.3% | SK-MEL-28 melanoma 52.6% | SK-MEL-2 melanoma 56.9% | SN12C renal 17% | UO-31 renal 46.1% | TK-10 renal 155% | ACHN renal 30.4% | CAKI-1 renal 29.1%
active: SK-MEL-5 melanoma -44.6% | LOX IMVI melanoma 2.42% | CCRF-CEM leukemia -11.1% | MOLT-4 leukemia -6.32%

Cc1cc(Cl)ccc1NC(=O)Nc1ccc(-c2ccc3c(c2)NC(=O)/C3=C\c2ccc[nH]2)cc1
inactive: HCT-15 colon 92.6% | HT29 colon 109% | SNB-75 CNS 99.4% | SNB-19 CNS 94.5% | U251 CNS 103% | PC-3 prostate 104% | SK-MEL-5 melanoma 106% | UACC-62 melanoma 98.5% | LOX IMVI melanoma 101% | SK-MEL-28 melanoma 114% | SK-MEL-2 melanoma 121% | EKVX NSCLC 67.5% | SN12C renal 97.6% | UO-31 renal 78.3% | TK-10 renal 115% | ACHN renal 98.8% | A498 renal 119% | CCRF-CEM leukemia 97.8% | MOLT-4 leukemia 86.2%

Cn1cc(-c2cc(N)n3nc(-c4c[nH]c5ccc(Cl)cc45)cc3n2)c2cc(Br)cnc21
active: HCT-15 colon -80.2% | HT29 colon -72% | SNB-75 CNS -24.4% | SNB-19 CNS 2.78% | U251 CNS -73.9% | PC-3 prostate -52.4% | SK-MEL-5 melanoma -57% | UACC-62 melanoma -59.6% | LOX IMVI melanoma -93.3% | SK-MEL-28 melanoma -25.9% | SK-MEL-2 melanoma -49.9% | UO-31 renal -39.3% | TK-10 renal -53.1% | ACHN renal -76.3% | CAKI-1 renal -63% | CCRF-CEM leukemia -66.1% | MOLT-4 leukemia -56.2%
inactive: SN12C renal 42.5% | A498 renal 29%

Reference: PubChem BioAssay (NCI)
